Source: the supplement of paper PMC11732987, “Enantioselective OTUD7B fragment discovery through chemoproteomics screening and high-throughput optimisation” (Communications Chemistry, 2025)

Assays:
Test in all cases: log2 ratio of Biotin-Ahx-Ub-VS probe labelling (compound/DMSO); higher = less target engagement, active = hit call of the paper (q ≤ 0.05, log2 ratio ≤ -1)
Settings in all cases: treatment time: 3 h
[1] = compound: CCC1N(CCc2sccc12)C(=O)CCl
Method in brief: (§1)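 HEK293T lysate (495 µg per sample, in Tris/CHAPS/IGEPAL buffer with protease inhibitors) was exposed in triplicate to compound at 50 or 200 µM, or to DMSO, for 3 h, then to Biotin-Ahx-Ub-VS (0.5 µM final) for 1 h. The labelled DUBs were enriched on NeutrAvidin, digested with LysC and trypsin, and analysed by diaPASEF LC-MS/MS. Average base-two log ratios of compound over DMSO came from median-normalised label-free quantities by unpaired t-test. Only proteins with at least 2 unique peptides were used.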

[2] = compound: CN1c2ccccc2C(CS1(=O)=O)NC(=O)CCl
Method in brief: as §1

[3] = compound: Cl.ClCC(=O)N1CCc2ncncc2C1
Method in brief: as §1

[4] = compound: Cl.Cn1ncc2C(CCCc12)NC(=O)CCl
Method in brief: as §1

[5] = compound: ClCC(=O)NC1CCOc2ccccc12
Method in brief: as §1

[6] = compound: ClCC(=O)NC1CCCc2ccccc12
Method in brief: (§2)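 These values are averaged ratios of compound to vehicle, tested by unpaired t-test. HEK293T lysate (495 µg per sample) was preincubated in triplicate with compound across a concentration series or vehicle for 3 h and then with Biotin-Ahx-Ub-VS at 0.5 µM final for 1 h. Deubiquitinases carrying the probe were NeutrAvidin-enriched, digested with LysC and trypsin, and measured by diaPASEF LC-MS/MS. Ratios are expressed as log2 from global-median-normalised Spectronaut label-free quantities, and only proteins with two or more unique peptides were included.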

[7] = compound: ClCC(=O)N[C@@H]1CCCc2ccccc12
Method in brief: as §2

[8] = compound: ClCC(=O)N[C@H]1CCCc2ccccc12
Method in brief: as §2

[9] = compound: CCC1N(CCc2cc(OC)c(Cl)cc12)C(=O)CCl
Method in brief: as §1

[10] = compound: CCCC1N(CCc2cc(OC)c(OC)cc12)C(=O)CCl
Method in brief: as §1

Measured: log2 ratio of Biotin-Ahx-Ub-VS probe labelling

FAM105A (UniProt Q9NUU6)
UniProt Q9NUU6, sequence (Q9NUU6 whole entry): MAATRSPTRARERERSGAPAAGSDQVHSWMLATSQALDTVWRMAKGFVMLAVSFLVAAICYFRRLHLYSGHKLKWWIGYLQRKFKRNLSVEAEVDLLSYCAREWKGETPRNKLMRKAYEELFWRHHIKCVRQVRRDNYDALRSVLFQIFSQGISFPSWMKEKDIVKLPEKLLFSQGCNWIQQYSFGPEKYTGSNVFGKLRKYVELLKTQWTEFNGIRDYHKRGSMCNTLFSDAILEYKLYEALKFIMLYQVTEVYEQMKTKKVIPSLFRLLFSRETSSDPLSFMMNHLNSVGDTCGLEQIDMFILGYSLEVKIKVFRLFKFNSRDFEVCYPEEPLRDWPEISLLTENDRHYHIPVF
inactive: [1]; compound concentration: 50uM -0.137 | [1]; compound concentration: 200uM -0.0129 | [2]; compound concentration: 50uM 0.0298 | [2]; compound concentration: 200uM 0.102 | [3]; compound concentration: 50uM -0.0634 | [3]; compound concentration: 200uM -0.355 | [4]; compound concentration: 50uM -0.00158 | [4]; compound concentration: 200uM -0.0665 | [5]; compound concentration: 50uM -0.0638 | [5]; compound concentration: 200uM -0.105 | [6]; compound concentration: 0.78uM 0.0819 | [6]; compound concentration: 1.56uM 0.102 | [6]; compound concentration: 3.13uM -0.00663 | [6]; compound concentration: 6.25uM 0.0556 | [6]; compound concentration: 12.5uM 0.00386 | [6]; compound concentration: 25uM -0.153 | [6]; compound concentration: 50uM 0.14 | [6]; compound concentration: 100uM -0.0653 | [6]; compound concentration: 200uM 0.157 | [7]; compound concentration: 0.78uM 0.0146 | [7]; compound concentration: 1.56uM 0.139 | [7]; compound concentration: 3.13uM 0.288 | [7]; compound concentration: 6.25uM 0.071 | [7]; compound concentration: 12.5uM -0.0354 | [7]; compound concentration: 25uM -0.00679 | [7]; compound concentration: 50uM 0.0826 | [7]; compound concentration: 100uM 0.0658 | [7]; compound concentration: 200uM -0.0519 | [8]; compound concentration: 0.78uM 0.122 | [8]; compound concentration: 1.56uM -0.0166 | [8]; compound concentration: 3.13uM 0.227 | [8]; compound concentration: 6.25uM 0.317 | [8]; compound concentration: 12.5uM 0.0169 | [8]; compound concentration: 25uM 0.0586 | [8]; compound concentration: 50uM -0.064 | [8]; compound concentration: 100uM 0.0853 | [8]; compound concentration: 200uM 0.091 | [9]; compound concentration: 50uM 0.0998 | [9]; compound concentration: 200uM -0.0916 | [10]; compound concentration: 50uM -0.253 | [10]; compound concentration: 200uM -0.175

USP22 (UniProt Q9UPT9)
UniProt Q9UPT9, sequence (Q9UPT9 whole entry): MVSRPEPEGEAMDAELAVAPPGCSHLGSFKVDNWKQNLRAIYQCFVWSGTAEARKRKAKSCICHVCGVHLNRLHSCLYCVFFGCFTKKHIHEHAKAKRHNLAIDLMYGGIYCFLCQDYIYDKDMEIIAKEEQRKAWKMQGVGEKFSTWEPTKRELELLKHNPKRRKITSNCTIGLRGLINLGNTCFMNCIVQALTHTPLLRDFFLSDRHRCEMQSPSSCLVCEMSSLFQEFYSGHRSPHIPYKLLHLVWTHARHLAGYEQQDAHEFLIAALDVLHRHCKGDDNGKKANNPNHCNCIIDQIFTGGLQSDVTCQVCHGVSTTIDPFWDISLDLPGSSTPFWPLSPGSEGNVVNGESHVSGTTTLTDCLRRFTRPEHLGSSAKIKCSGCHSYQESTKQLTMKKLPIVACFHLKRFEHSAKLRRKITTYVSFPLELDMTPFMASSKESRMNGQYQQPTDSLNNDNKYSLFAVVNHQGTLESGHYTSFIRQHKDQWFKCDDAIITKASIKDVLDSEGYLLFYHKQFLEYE
inactive: [1]; compound concentration: 50uM -0.0676 | [1]; compound concentration: 200uM -0.0769 | [2]; compound concentration: 50uM -0.0879 | [2]; compound concentration: 200uM -0.227 | [3]; compound concentration: 50uM 0.165 | [3]; compound concentration: 200uM -0.284 | [4]; compound concentration: 50uM 0.167 | [4]; compound concentration: 200uM -0.0888 | [5]; compound concentration: 50uM 0.0839 | [5]; compound concentration: 200uM -0.0221 | [6]; compound concentration: 0.78uM -0.256 | [6]; compound concentration: 1.56uM -0.271 | [6]; compound concentration: 3.13uM -0.269 | [6]; compound concentration: 6.25uM -0.318 | [6]; compound concentration: 12.5uM -0.0891 | [6]; compound concentration: 25uM -0.169 | [6]; compound concentration: 50uM -0.192 | [6]; compound concentration: 100uM -0.263 | [6]; compound concentration: 200uM -0.376 | [7]; compound concentration: 0.78uM -0.254 | [7]; compound concentration: 1.56uM -0.18 | [7]; compound concentration: 3.13uM -0.341 | [7]; compound concentration: 6.25uM -0.0166 | [7]; compound concentration: 12.5uM -0.101 | [7]; compound concentration: 25uM -0.166 | [7]; compound concentration: 50uM -0.259 | [7]; compound concentration: 100uM -0.0453 | [7]; compound concentration: 200uM -0.238 | [8]; compound concentration: 0.78uM -0.107 | [8]; compound concentration: 1.56uM -0.258 | [8]; compound concentration: 3.13uM -0.171 | [8]; compound concentration: 6.25uM -0.0996 | [8]; compound concentration: 12.5uM -0.17 | [8]; compound concentration: 25uM -0.0497 | [8]; compound concentration: 50uM -0.0246 | [8]; compound concentration: 100uM -0.0113 | [8]; compound concentration: 200uM -0.194 | [9]; compound concentration: 50uM -0.141 | [9]; compound concentration: 200uM -0.349 | [10]; compound concentration: 50uM -0.229 | [10]; compound concentration: 200uM -0.475

YOD1 (UniProt Q5VVQ6)
UniProt Q5VVQ6, sequence (Q5VVQ6 whole entry): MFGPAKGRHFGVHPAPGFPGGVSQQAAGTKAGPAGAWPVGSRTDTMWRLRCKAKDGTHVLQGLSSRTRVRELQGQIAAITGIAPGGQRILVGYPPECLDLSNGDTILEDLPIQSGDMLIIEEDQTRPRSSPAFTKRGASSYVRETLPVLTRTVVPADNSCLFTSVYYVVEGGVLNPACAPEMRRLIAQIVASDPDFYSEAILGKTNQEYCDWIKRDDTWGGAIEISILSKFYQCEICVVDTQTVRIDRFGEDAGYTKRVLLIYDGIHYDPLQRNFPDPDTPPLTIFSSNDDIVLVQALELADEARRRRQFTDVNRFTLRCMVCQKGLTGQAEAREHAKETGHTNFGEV
inactive: [1]; compound concentration: 50uM -0.141 | [1]; compound concentration: 200uM -0.171 | [2]; compound concentration: 50uM -0.237 | [2]; compound concentration: 200uM -0.218 | [3]; compound concentration: 50uM -0.0162 | [3]; compound concentration: 200uM -0.45 | [4]; compound concentration: 50uM 0.0347 | [4]; compound concentration: 200uM -0.0749 | [5]; compound concentration: 50uM -0.0482 | [5]; compound concentration: 200uM 0.0949 | [6]; compound concentration: 0.78uM -0.286 | [6]; compound concentration: 1.56uM -0.115 | [6]; compound concentration: 3.13uM -0.302 | [6]; compound concentration: 6.25uM -0.266 | [6]; compound concentration: 12.5uM -0.478 | [6]; compound concentration: 25uM -0.333 | [6]; compound concentration: 50uM -0.142 | [6]; compound concentration: 100uM -0.14 | [6]; compound concentration: 200uM -0.258 | [7]; compound concentration: 0.78uM -0.469 | [7]; compound concentration: 1.56uM -0.274 | [7]; compound concentration: 3.13uM -0.434 | [7]; compound concentration: 6.25uM -0.346 | [7]; compound concentration: 12.5uM -0.221 | [7]; compound concentration: 25uM -0.268 | [7]; compound concentration: 50uM -0.264 | [7]; compound concentration: 100uM -0.248 | [7]; compound concentration: 200uM -0.262 | [8]; compound concentration: 0.78uM -0.197 | [8]; compound concentration: 1.56uM -0.309 | [8]; compound concentration: 3.13uM -0.298 | [8]; compound concentration: 6.25uM -0.173 | [8]; compound concentration: 12.5uM -0.186 | [8]; compound concentration: 25uM -0.167 | [8]; compound concentration: 50uM -0.0663 | [8]; compound concentration: 100uM -0.169 | [8]; compound concentration: 200uM -0.282 | [9]; compound concentration: 50uM 0.213 | [9]; compound concentration: 200uM -0.308 | [10]; compound concentration: 50uM -0.12 | [10]; compound concentration: 200uM -0.312

UniProt Q70EL2
UniProt Q70EL2, sequence (Q70EL2 whole entry): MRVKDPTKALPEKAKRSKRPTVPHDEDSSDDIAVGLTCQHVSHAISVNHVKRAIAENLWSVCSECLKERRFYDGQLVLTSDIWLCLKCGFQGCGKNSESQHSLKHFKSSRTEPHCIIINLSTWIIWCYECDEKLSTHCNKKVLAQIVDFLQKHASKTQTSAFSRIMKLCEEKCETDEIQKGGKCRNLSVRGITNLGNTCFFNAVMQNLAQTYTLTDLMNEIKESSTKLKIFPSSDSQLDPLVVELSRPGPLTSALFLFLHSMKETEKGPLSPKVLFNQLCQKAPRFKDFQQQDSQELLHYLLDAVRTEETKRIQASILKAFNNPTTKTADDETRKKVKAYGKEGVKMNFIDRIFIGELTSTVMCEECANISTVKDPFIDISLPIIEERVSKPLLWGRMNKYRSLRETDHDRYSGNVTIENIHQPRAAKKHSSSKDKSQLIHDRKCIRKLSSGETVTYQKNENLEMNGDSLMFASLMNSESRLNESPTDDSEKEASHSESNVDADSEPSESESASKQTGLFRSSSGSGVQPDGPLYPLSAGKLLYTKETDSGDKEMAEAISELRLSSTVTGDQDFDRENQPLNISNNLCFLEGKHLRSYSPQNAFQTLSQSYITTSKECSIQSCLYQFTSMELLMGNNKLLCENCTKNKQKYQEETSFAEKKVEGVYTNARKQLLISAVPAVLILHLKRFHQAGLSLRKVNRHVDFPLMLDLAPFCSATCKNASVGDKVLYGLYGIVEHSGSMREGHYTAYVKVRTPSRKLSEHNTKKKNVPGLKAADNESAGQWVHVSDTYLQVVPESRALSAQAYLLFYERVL
inactive: [1]; compound concentration: 50uM -0.13 | [1]; compound concentration: 200uM -0.934 | [2]; compound concentration: 50uM -0.103 | [2]; compound concentration: 200uM -0.476 | [3]; compound concentration: 50uM 0.274 | [3]; compound concentration: 200uM -0.808 | [4]; compound concentration: 50uM 0.181 | [4]; compound concentration: 200uM -0.179 | [5]; compound concentration: 50uM 0.189 | [5]; compound concentration: 200uM -0.754 | [9]; compound concentration: 50uM -0.48 | [9]; compound concentration: 200uM -0.823 | [10]; compound concentration: 50uM -0.354 | [10]; compound concentration: 200uM -0.47
